Source: PubChem BioAssay
PGC1a acetyl inh – PGC1a acetylation modulation, inhibitor mode | U2OS PGC1a acetylation, AlphaScreen anti-acetyl-lysine; with virally co-expressed GCN5 acetyltransferase | inhibition, % at 15.6 µM | 350,000 compounds, 0.17% hits;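 active = every replicate shows inhibition of at least 40%; inconclusive = mean inhibition at least 40% but some replicate below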;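 also: 0% = neutral control wells and 100% = positive control wells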
Ecoli rRNA inh – inhibitors of bacterial rRNA selective over humanized ribosomes | E. coli WT GFP vs humanized-ribosome RFP mutants, fluorescence, 24 h; stronger effect = lower value; DMSO median 0, no signal -100 | GFP signal change (wild-type ribosome), % (test concentration not listed) | 350,000 compounds, 1.6% hits | AID 720706;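 active = significant combined selectivity score with lowered wild-type GFP, culture density cut under 30%, mutant RFP and density less affected; inactive = any of these conditions unmet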
PAX8 reporter – inhibitors of PAX8 transcriptional activity in RMG-I cells; RMG-I TPO-luciferase reporter, SteadyGlo, 24 h; inhibition, % at 12.6 µM; 360,000 compounds, 1.2% hits;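 active = mean replicate inhibition at least 60% with every replicate also reaching 60%; inconclusive = only one of the two criteria is met; inactive = mean below 60% and not all replicates reaching 60%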;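 also: luciferase light reporting Pax8 driven TPO promoter activity; plate controls were median of neutral control wells for no effect and mitoxantrone controls for full effect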
SIRT5 inh – inhibitors of human sirtuin-5 desuccinylase; Q9NXA8; Purified SirT5, succinyl-peptide AMC, trypsin-coupled fluorescence; AID 652115; 330,000 compounds, 1.1% hits; inhibition, % at 15 µM; in the data active = inhibition above about 15%; inconclusive = no clear call, values can overlap the other calls
Target sequence (Q9NXA8 whole entry, looked up): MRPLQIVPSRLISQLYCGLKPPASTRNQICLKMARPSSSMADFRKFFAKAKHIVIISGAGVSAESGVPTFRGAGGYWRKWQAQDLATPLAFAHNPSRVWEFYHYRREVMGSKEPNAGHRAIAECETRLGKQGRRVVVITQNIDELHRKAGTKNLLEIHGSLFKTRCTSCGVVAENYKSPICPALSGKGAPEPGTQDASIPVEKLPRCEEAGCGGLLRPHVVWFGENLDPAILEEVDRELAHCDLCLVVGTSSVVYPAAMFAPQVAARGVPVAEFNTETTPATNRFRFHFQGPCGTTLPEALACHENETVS
EWS-Fli block – blocks EWS/Fli oncoprotein-driven transcription. A673 NR0B1-luciferase reporter, viability-normalised. inhibition, % at 12.6 µM. 350,000 compounds, 0.67% hits;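 active = mean inhibition of at least 50% after viability correction, with every replicate also passing that limit; inconclusive = mean reaches 50% but only one of two replicates passes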;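 also: firefly luciferase signal divided by Alamar Blue viability fluorescence both relative to DMSO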
LGR2 antag – Drosophila LGR2 receptor signaling inhibition; HEK293 LGR2, CRE-luciferase, bursicon-stimulated, 4 h; inhibition, % at 9.99 µM; 380,000 compounds, 0.35% hits;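 active = drop in luminescence signal, shown as inhibition above about 50% in the replicate tests, limit read from the data, passing the limit was not always enough; inconclusive = probably only some replicates passing the limit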;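 also: agonist challenge used bursicon conditioned medium at about half maximal strength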
HepG2 cytotox – HepG2 cell cytotoxicity | 30 tested, under 10 active | shares compounds with Ecoli rRNA inh | activity change, negative = cytotoxicity, unspecified at 26 µM | HepG2 viability, ATP luminescence, 72 h;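 active = compounds whose fitted half-maximal signal-loss concentration is at most twice their highest valid dose; inconclusive = flat curve with 30 to 70% signal loss, or poor fit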
AID977621 – wild-type E. coli growth inhibition versus H69 humanized strain – H69 mutant RFP, wild-type GFP, cherry-pick, dose response; shares compounds with Ecoli rRNA inh; fluorescence, 24 h; activity change, negative = inhibition at 50 µM; 1,900 tested, under 10 active;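 active = Wild-type ribosome reporter drop at least double the humanized mutant ribosome reporter drop, growth loss under a set limit; inconclusive = no clear call, values can overlap the other calls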;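 also: wild-type GFP and H69 mutant RFP strains grown together 50/50 in each well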
AID977628 – E. coli growth inhibition, wild-type GFP versus h24 humanized RFP strain, dose response, h24 mutant RFP vs wild-type GFP, cherry-pick; shares compounds with Ecoli rRNA inh; E. coli WT GFP strain growth, fluorescence, 24 h; activity change, negative = inhibition at 50 µM; 1,900 tested, under 10 active; AID 977628;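 active = compound lowering the normal-ribosome reporter at least twice as much as the humanized-ribosome reporter, growth loss under a set limit; inconclusive = no clear call, values can overlap the other calls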;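 also: wild-type GFP and h24 humanized RFP strains co-cultured 1 to 1 per well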
* marks the source's active call; other numbers are inactive results; ? = inconclusive; / = no result shown. In the library only some 3.4% were active in any assay of this set; here they are far more common.

SMILES	PGC1a acetyl inh	Ecoli rRNA inh	PAX8 reporter	SIRT5 inh	EWS-Fli block	LGR2 antag	AID977621	AID977628	others
COc1ccc(NC(=O)Nc2ccc3c(c2)C(=O)N([C@H](C)CO)C[C@H](C)[C@H](CN(C)CC2CCCCC2)OCCCC[C@@H](C)O3)cc1	-7.5	4.2	-7.8	0.7	1.0	18.0	/	/
O=C(c1ccccc1)c1ccc2nc(-c3ccc(NC(=O)c4ccccc4Br)cc3)[nH]c2c1	-3.2	-17.1*	/	/	/	-7.9	/	-13
CCC(=O)N1CC(=O)N2[C@H](CO)[C@H](c3ccc(C#CCc4ccccc4)cc3)[C@H]2C1	-16.8	4.2	/	-1.3	/	18.7	/	/
Cc1ccc(-c2n[nH]c(S(C)(=O)=O)c2C#N)cc1	/	-21.4*	29.3	0.5	-5.4	-10.7	-20	?
COCc1ccc(C(=O)N2CCCC(C(=O)c3ccc(Cl)cc3C)C2)o1 (centres undefined)	7.3	-25.9*	3.2	0.7	/	10.5	-1.04	-8.78
COc1ccc(CC(=O)Oc2ccc(C)cc2C)cc1	/	-23.1*	-0.6	0.0	10.5	1.3	-5.68	-5.95
Cc1ccc(/C=C/C(=O)c2ccccc2)cc1	19.9	/	/	/	/	-28.1	/	/
CC(=O)Nc1ccc(OCc2nnc(-c3ccccc3)o2)cc1	/	-22.8*	-8.9	-0.3	-41.9	-12.4	?	-17.3
COc1ccccc1CN1Cc2ccccc2Oc2ccccc2S1(=O)=O	/	-26.8*	7.5	-4.2	-1.6	13.4	?	/
COc1ccc(C(C)=O)cc1CSc1nnc(C)n1-c1ccccc1	-2.4	/	10.5	/	/	13.5	/	/
C[C@H](CO)N1C[C@H](C)[C@@H](CN(C)CC2CCCCC2)Oc2ccc(NS(C)(=O)=O)cc2CC1=O	/	1.5	12.1	-5.8	-6.6	20.6	/	/
COc1ccc(CN(C)C[C@H]2Oc3ccc(NS(=O)(=O)c4ccc(F)cc4)cc3CC(=O)N([C@H](C)CO)C[C@@H]2C)cc1	10.6	-1.9	-9.6	5.4	39.8	-12.1	/	/
Cc1onc(-c2ccccc2)c1C(=O)Oc1ccccc1	11.6	-28.8*	-4.3	-1.4	2.0	-10.7	-3.33	-2.95
Nc1cc(S(=O)(=O)Nc2cc(Cl)ccc2Cl)ccc1N1CCCC1	10.5	-27.9	-9.8	-2.9	14.2	11.3	/	/
Cc1onc(-c2c(F)cccc2Cl)c1C(=O)c1ccccc1O	-0.3	-41.7*	21.7	0.4	6.5	-2.8	-10.5	?
COCCCNC(=O)c1ccc(-c2nc3ccccc3nc2-c2ccccc2)cc1	-2.1	-31.6*	22.4	-3.2	1.8	6.6	0.2	-3.1
Brc1cc2c(cc1Br)OCCOCCOCCO2	-15.9	-24.0*	-6.2	3.2	-1.0	3.9	?	/
CC(C)C#Cc1ccc([C@H]2[C@@H](CO)N3C(=O)CN(C(=O)c4ccccn4)C[C@@H]23)cc1	2.9	3.9	/	-0.5	/	-6.5	/	/
CCN(CC)S(=O)(=O)c1ccc(-c2csc(C)n2)s1	-6.3	-14.2	5.3	1.5	-12.1	-11.8	/	/
COc1ccc2c(CC(=O)Nc3ccccc3OC)coc2c1	7.1	-19.9	-29.4	-0.3	-9.1	-60.8	/	/
COc1ccc2c3c(n(C)c2c1)[C@@H](CO)N(Cc1ccccc1Cl)CC31CCN(C(C)=O)CC1	-3.1	3.8	15.8	3.2	9.7	-6.3	/	/
CC(C)NC(=O)N(C)C[C@H]1OCCCC[C@@H](C)Oc2ccc(NC(=O)c3ccccc3)cc2C(=O)N([C@@H](C)CO)C[C@H]1C	5.8	-20.4*	19.8	1.9	/	10.8	-0.743	?
COc1ccc(-c2nnn(CC(=O)N(Cc3ccco3)C(C(=O)NCC3CCCO3)c3ccco3)n2)cc1 (centres undefined)	/	-2.6	8.1	1.4	4.0	-1.7	/	/
Cc1ccc(-c2ccc([C@@H]3[C@@H](CO)N4C(=O)CN(C(=O)Cc5ccccn5)C[C@@H]34)cc2)cc1	0.5	8.7	-4.3	1.7	-6.0	-13.4	/	/
COc1cccc(NC(=S)NNC(=O)c2c([N+](=O)[O-])c(C)nn2C)c1	0.0	/	/	/	/	/	/	/
SMILES	PGC1a acetyl inh	Ecoli rRNA inh	PAX8 reporter	SIRT5 inh	EWS-Fli block	LGR2 antag	AID977621	AID977628	others
Cc1ccc2oc(=O)n(CC(=O)OCCC(C)C)c2c1	-8.8	-17.9*	-6.6	-3.5	-2.4	8.3	-14	-2.49
COc1ccccc1C1CCN(C(=O)c2cccs2)CC1	-6.1	-25.2*	5.4	0.7	3.1	17.2	2.25	-11.3
C[C@@H]1CCCCO[C@H](CN(C)CC2CC2)[C@H](C)CN([C@@H](C)CO)C(=O)c2cc(NC(=O)Nc3cccc4ccccc34)ccc2O1	-39.6	-26.7*	1.0	/	-2.7	3.3	/	/	HepG2 cytotox=-14.5
COCC(=O)N1CCCCN2[C@H](CO)[C@H](c3ccc(-c4ccc(C)cc4)cc3)[C@H]2C1	5.3	-0.6	11.0	-8.2	-2.7	8.0	/	/
CCSc1nnc(NC(=O)Cc2cccc(OC)c2)s1	7.0	/	-14.1	/	/	/	/	/
CCCCC(=O)N(Cc1ccc2c(c1)OCO2)Cc1nc2ccccc2c(=O)[nH]1	/	-23.3*	-0.4	-1.1	4.8	25.0	/	-3.76
COC(=O)Cn1c(C)nc([N+](=O)[O-])c1Br	-6.8	10.7	16.1	-12.4	4.0	3.9	/	/
CN1CCN(C(=O)C[C@H]2CC[C@H]3[C@@H](COC[C@H](O)CN3C(=O)Nc3ccc(Cl)cc3)O2)CC1	4.4	-25.0*	-43.9	-1.4	-92.4	-19.2	/	?
C[C@@H]1CCCCO[C@@H](CN(C)C)[C@@H](C)CN([C@H](C)CO)C(=O)c2cc(NC(=O)Nc3cccc4ccccc34)ccc2O1	-0.4	1.3	-3.8	-0.6	3.9	17.6	-3.91	?
O=C(CC(c1ccccc1)c1cc(Br)ccc1O)N1CCCC1 (centres undefined)	-14.9	-20.4*	7.4	-0.2	6.9	-9.1	/	?
O=C(CN1CCCCC1)n1c2ccccc2c2ccccc21	4.2	-23.7*	-7.9	-4.2	3.0	-32.9	-2.95	-0.412
COc1ccc(C(=O)NNC(=O)Cc2ccc(Cl)cc2)cc1	/	0.4	-9.6	-1.2	0.5	-7.3	/	/
O=C(Nc1ccc2c(c1)OCCO2)c1cccnc1Oc1ccc(Cl)cc1	6.7	-27.2*	4.9	-3.9	3.5	2.1	-7.14	/
CCOC(=O)c1c(NC(=O)Cc2cccs2)sc(C)c1C	-10.8	-33.9*	/	-0.9	18.4	-11.9	/	/	HepG2 cytotox=11.3
